The list is not random: actives were taken first. Their share in the collection is about 6.8%.
USP10 block – inhibitors of human USP10 deubiquitinase; Ubiquitin carboxyl-terminal hydrolase 10 (Homo sapiens), Q14694; purified USP10, Ub-rhodamine fluorescence, 60 min; inhibition, % at 20 µM; actives 1.1% (n = 47,000)
UCHL1 inh – inhibitors of human UCHL1 deubiquitinase; Ubiquitin carboxyl-terminal hydrolase isozyme L1 (Homo sapiens), P09936; purified UCHL1, Ub-rhodamine cleavage fluorescence; inhibition, % at 20 µM; actives 0.2% (n = 47,000)
Target sequence (P09936 whole entry, looked up): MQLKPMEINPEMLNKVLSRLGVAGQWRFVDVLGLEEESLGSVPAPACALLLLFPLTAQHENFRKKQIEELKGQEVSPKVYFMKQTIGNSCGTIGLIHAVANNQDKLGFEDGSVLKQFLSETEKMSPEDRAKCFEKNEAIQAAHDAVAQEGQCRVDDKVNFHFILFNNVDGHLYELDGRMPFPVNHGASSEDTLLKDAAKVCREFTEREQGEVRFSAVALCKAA
USP8 inh – inhibitors of human USP8 deubiquitinase | Ubiquitin carboxyl-terminal hydrolase 8 (Homo sapiens), P40818 | purified USP8, Ub-rhodamine cleavage fluorescence, 30 min | inhibition, % at 20 µM | actives 4.2% (n = 47,000) | AID 1645853, 2021
USP7 inh – inhibitors of human USP7 deubiquitinase; Ubiquitin carboxyl-terminal hydrolase 7 (Homo sapiens), Q93009; purified USP7, Ub-rhodamine cleavage fluorescence; inhibition, % at 20 µM; actives 0.3% (n = 47,000)
OTUD3 inh – inhibitors of human OTUD3 deubiquitinase. OTU domain-containing protein 3 (Homo sapiens), Q5T2D3. purified OTUD3, Ub-rhodamine fluorescence, 2 h. inhibition, % at 25 µM. actives 0.7% (n = 47,000). AID 1645858, 2021
Target sequence (Q5T2D3 whole entry, looked up, the tested form may be a part): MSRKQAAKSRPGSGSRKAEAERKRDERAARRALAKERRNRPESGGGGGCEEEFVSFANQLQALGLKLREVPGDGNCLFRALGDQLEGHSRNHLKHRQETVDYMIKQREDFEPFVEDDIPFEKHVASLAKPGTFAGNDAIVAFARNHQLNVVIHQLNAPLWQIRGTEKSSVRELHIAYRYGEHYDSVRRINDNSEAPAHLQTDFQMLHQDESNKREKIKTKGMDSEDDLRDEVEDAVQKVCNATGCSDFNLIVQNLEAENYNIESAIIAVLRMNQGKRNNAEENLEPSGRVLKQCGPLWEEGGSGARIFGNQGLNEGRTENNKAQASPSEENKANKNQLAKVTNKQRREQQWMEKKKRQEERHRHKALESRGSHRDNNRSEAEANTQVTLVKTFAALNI
USP28 block – inhibitors of human USP28 deubiquitinase; Ubiquitin carboxyl-terminal hydrolase 28 (Homo sapiens), Q96RU2; purified USP28, Ub-rhodamine cleavage fluorescence, 30 min; inhibition, % at 25 µM; actives 3% (n = 47,000); AID 1645857, 2021
* marks the source's active call; other numbers are inactive results; nt = not tested or not shown. Cut-off read from the data, not from the text of the source: active = inhibition above about 30%; inactive = the rest.

SMILES | USP10 block | UCHL1 inh | USP8 inh | USP7 inh | OTUD3 inh | USP28 block
COC(=O)C(Cc1ccccc1)NC(=O)CSc1nc2ccc(Cl)cc2[nH]1 (centres undefined) | -1.0 | 1.1 | 42.6* | -17.8 | -12.6 | 0.4
Cc1nn(C)c2sc(C(=O)N(Cc3ccccn3)Cc3ccccn3)cc12 | -0.1 | 2.7 | 9.5 | 2.5 | 2.5 | 4.9
Oc1sc(C=Nc2ccc(F)cc2)c2ccccc12 | 0.2 | 3.0 | 67.7* | -18.0 | -1.2 | 8.7
O=C(O)c1c(Oc2ccc(Cl)cc2)c(-c2ccccc2)nc2ccccc12 | 5.6 | -1.5 | 10.1 | 0.0 | 9.3 | 4.0
CCc1nc(-c2ccc(C(=O)Nc3cccnc3)cc2)no1 | -2.1 | -1.2 | -5.7 | -1.5 | 12.9 | 49.2*
COc1cc2c(C#N)c(OC)nc3c2c(n1)NC(C)(c1ccc(Br)cc1)N3 (centres undefined) | -6.8 | -3.6 | 84.6* | -8.2 | -29.0 | 8.7
CN(C)S(=O)(=O)c1cccc(NC(=O)c2cc(F)cc(F)c2)c1 | 6.0 | 3.2 | 16.5 | 1.2 | 6.2 | 18.9
Clc1cccc(-n2cc(-c3noc(-c4ccncc4)n3)nn2)c1 | -1.0 | -1.0 | -4.2 | 2.1 | -5.0 | -7.4
Cc1nn(-c2ccccc2)c(C)c1NC(=O)c1cnn(Cc2ccccc2)c1 | 0.3 | 1.0 | 24.9 | 1.8 | 15.1 | 31.2*
O=c1sc2ccccc2c(=O)n1Cc1cccc(C(F)(F)F)c1 | 4.1 | 2.9 | -0.1 | -24.6 | 1.9 | 82.5*
O=C(Nc1nc(-c2ccccc2)c2ccccc2n1)c1ccc(Cl)cc1 | 11.0 | 5.2 | 0.4 | 8.5 | 16.4 | 33.5*
COC(=O)c1ccc(CSc2nc3ccncc3n2CC(=O)N2CCCC2)cc1 | -1.7 | -0.7 | -126.2 | -1.8 | -3.0 | -9.8
CCc1ccccc1NC(=O)N1CCC2(CC1)Nc1ccccc1-n1cccc12 | 3.9 | 3.5 | 16.9 | -4.1 | 10.2 | 11.0
O=C(Cc1nnc(-c2cnccn2)o1)Nc1ccc(C(F)(F)F)cc1 | -0.6 | 3.2 | 55.1* | 1.8 | 10.4 | 14.6
CCc1noc(Cn2cnc3c4ccccc4n(CC(=O)NC4CCCCC4)c3c2=O)n1 | 17.8 | 4.5 | 21.9 | -3.7 | 25.0 | 53.1*
CCN(c1ccccc1)S(=O)(=O)c1ccc2[nH]cc(C(=O)NCc3cccnc3)c(=O)c2c1 | 22.3 | 4.9 | 37.9* | 6.5 | 5.8 | 4.9
Cc1ccc(-c2cc3nc(Nc4ccc(C(N)=O)cc4)ccn3n2)cc1 | -5.7 | -2.9 | 71.4* | -6.1 | -34.3 | -21.8
Cc1cc2c(cn1)C(=O)c1c(O)cc(O)cc1C2=O | 0.0 | 11.8 | -227.6 | -11.3 | 12.5 | 33.5*
O=C(COC(=O)c1ccc2[nH]c3c(c2c1)CCCC3)Nc1ccc2c(c1)OCO2 | 13.1 | 0.3 | 40.8* | -8.3 | 7.5 | 18.7
CCOc1ccc2c(c1)c(=O)c(C(=O)c1ccc(C)cc1)cn2CC(=O)Nc1ccc(C)cc1 | 62.0* | 24.2 | 94.9* | 59.6* | 6.6 | 11.8
CS(=O)(=O)Nc1ccc(C2(C(=O)NCc3ccccn3)CCCCC2)cc1 | -0.2 | 1.9 | 8.6 | -3.7 | 17.4 | 4.7
CS(=O)(=O)c1ccc(N2CCC3(CC2)OCCO3)c(F)c1 | -0.6 | 1.5 | 8.8 | 3.1 | 9.1 | 6.3
O=C(c1cnc2ccccc2c1)N1CCCC(Cc2cc(-c3ncc[nH]3)ncn2)C1 (centres undefined) | -0.7 | -2.8 | -8.5 | -1.0 | -1.7 | -8.7
CN1C(=O)COc2ccccc2C/C=C/C[C@@H]2[C@H]1CCCN2C(=O)CCc1ccnn1C | -1.1 | 0.8 | 15.2 | 0.3 | 7.5 | 9.3
Fc1ccc(-c2cc3n(c2)CCc2cc4c(cc2-3)OCO4)cc1 | -3.8 | -14.9 | 47.1* | -18.7 | -34.8 | -30.9
SMILES | USP10 block | UCHL1 inh | USP8 inh | USP7 inh | OTUD3 inh | USP28 block
Cc1ccccc1NC(=O)CSc1nnc2ccc(C(=O)NCc3ccccc3)cn12 | -1.3 | -3.0 | 45.3* | -5.3 | -1.8 | -4.2
COc1ccccc1Nc1c(-c2nc(C)no2)cnc2nc(C)ccc12 | -5.1 | -1.8 | -8.8 | -0.6 | -14.4 | -0.7
Cc1cc2c(=O)oc(-c3ccccc3Br)nc2s1 | 18.2 | 6.5 | 43.5* | 7.8 | 9.4 | 8.4
O=C(Nc1nc2c(s1)CN(C(=O)c1cnn(-c3ccccc3)n1)CC2)C1CCCO1 (centres undefined) | -3.1 | 3.0 | -186.7 | 6.1 | 3.0 | 7.5
O=C(CCn1c(=O)c2ccccc2n(CC(=O)OCc2ccccc2)c1=O)NCc1ccc2c(c1)OCO2 | 47.8* | -1.8 | 26.3 | 5.6 | 9.0 | 8.9
COc1ccc(-n2ccnc(SCc3ccc(Cl)cc3)c2=O)cc1 | 12.2 | 4.2 | 0.4 | 2.2 | -0.6 | 35.8*
CSc1ncc2c(=O)n(CC(=O)NCc3ccc(OC(C)C)cc3)cnc2n1 | -5.5 | -13.6 | -19.2 | -11.0 | -50.3 | -45.4
COc1ccccc1-c1nc(-c2cn(-c3ccccc3)nn2)no1 | 3.6 | 3.7 | 14.1 | -3.5 | 11.8 | 16.6
Cc1ccc2c(c1)N(C)C(=O)c1cc(NC(=O)c3ccc(F)cc3)ccc1O2 | 40.1* | 3.2 | 77.0* | 20.3 | 15.7 | 24.1
Cn1c(C(=O)NCc2ccccn2)cc2c(=O)[nH]c3ccccc3c21 | -0.4 | -2.2 | 87.4* | -5.7 | 9.8 | 37.9*
CC(C)CCCCCCCCCCCC(=O)O | 30.4* | 3.7 | 7.9 | -17.9 | 6.2 | 13.6
O=C(Nc1nc2c(s1)COCC2)c1cc(-c2ccco2)[nH]n1 | -6.1 | -14.7 | 86.0* | -38.5 | 64.0* | 64.0*
CS(=O)(=O)N1CCC(NC(=O)c2ccc3[nH]c4c(c3c2)CCCC4)CC1 | -0.4 | -0.5 | 7.9 | 3.6 | -0.8 | 10.2
COc1ccc(CCNC(=O)C2CCCN(S(=O)(=O)N3CCCCC3)C2)c(OC)c1 (centres undefined) | -1.9 | -1.1 | 16.5 | -0.9 | 5.4 | 11.0
COc1ccc(-c2nnn(Cc3ccc(-c4ccccc4)cc3)n2)cc1OC | 2.8 | 4.2 | 14.2 | 6.1 | -4.5 | -3.8
COc1ccc(-c2nc(-c3nnn(Cc4cccc(F)c4)c3C)no2)cc1OC | -4.9 | 1.0 | -0.7 | 2.4 | 5.4 | 20.7
CCOc1ccccc1NC(=O)C1CC(=O)Nc2nc3ccccc3n21 (centres undefined) | 21.1 | 3.1 | 39.3* | 7.0 | 11.8 | 4.1
O=C(COC(=O)C1(c2ccc(Cl)cc2)CCCC1)c1ccc2c(c1)OCCO2 | 4.1 | 2.1 | 0.2 | 1.5 | -10.2 | -7.1
O=C(CCc1nc2sc3c(c2c(=O)[nH]1)CCCCC3)Nc1ccc(F)cc1F | -6.2 | 23.1 | 42.2* | -29.9 | -40.2 | -41.6
Cc1cc(O)c2c3c(c(O)c4c(c13)O[C@@H](C)C4(C)C)C(=O)C2=O | -2.1 | -27.1 | -140.1 | -29.7 | 10.5 | 30.6*

From PubChem BioAssay
